Bioassay records (PubChem BioAssay)
Compounds with a hit are over-represented: about 2.5% of the library has one in this group of screens.
Pol iota inh: inhibitors of human DNA polymerase iota. Potency, µM (doses to about 115 µM), for inactives: at the top dose activity, negative = inhibition, usual class: inhibitors. AID 588590. 390,000 tested, 1% active. Q9UNA4. Pol iota fluorescent replication assay, 10 min
Target sequence (Q9UNA4 whole entry, looked up): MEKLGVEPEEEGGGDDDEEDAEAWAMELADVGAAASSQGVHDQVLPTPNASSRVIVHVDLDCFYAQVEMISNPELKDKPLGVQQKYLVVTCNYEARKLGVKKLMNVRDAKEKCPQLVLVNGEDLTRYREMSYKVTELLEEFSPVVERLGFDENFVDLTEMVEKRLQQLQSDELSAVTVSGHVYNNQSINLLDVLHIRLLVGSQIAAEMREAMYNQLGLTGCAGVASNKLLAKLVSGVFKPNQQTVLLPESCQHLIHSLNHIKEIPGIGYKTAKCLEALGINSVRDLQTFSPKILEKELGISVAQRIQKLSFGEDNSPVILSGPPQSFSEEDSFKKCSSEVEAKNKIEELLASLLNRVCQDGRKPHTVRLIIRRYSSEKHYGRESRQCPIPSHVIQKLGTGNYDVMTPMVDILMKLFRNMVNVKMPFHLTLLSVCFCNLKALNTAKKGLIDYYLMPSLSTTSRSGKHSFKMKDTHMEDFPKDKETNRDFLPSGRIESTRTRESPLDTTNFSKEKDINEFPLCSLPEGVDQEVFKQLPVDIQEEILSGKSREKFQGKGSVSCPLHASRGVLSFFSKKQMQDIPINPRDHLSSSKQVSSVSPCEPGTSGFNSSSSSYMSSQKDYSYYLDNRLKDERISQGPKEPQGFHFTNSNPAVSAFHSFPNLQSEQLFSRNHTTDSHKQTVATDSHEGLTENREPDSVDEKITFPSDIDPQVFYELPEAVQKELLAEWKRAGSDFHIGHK
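Fluorescent replication assay read twice, at 0 min and 10 min after adding 50 nM (final) substrate. Enzyme (10 nM) and compounds were first incubated 15 min at room temperature; enzyme-free buffer wells were negative controls.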
L3MBTL1 block: L3MBTL1 (human) inhibition. Q9Y468. AlphaScreen L3MBTL1–H3K9me1 peptide binding. Potency, µM (top dose mostly 57.1 µM), inactives show at the top dose activity, negative = inhibition, hits mostly inhibitors. 230,000 tested, 0.66% active. AID 485360; note: % is set by controls: 0 for no effect and ±100 for the full control effect; nearly all actives have a fitted effect of over 60% in size
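Read-out is AlphaScreen signal from streptavidin donor and nickel chelate acceptor beads (10 ug/mL final each) bridging L3MBTL1 (50 nM) and biotinylated K9-monomethylated H3(1-15) peptide (75 nM), after 30 min compound exposure at room temperature.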
Pol eta inh-1: DNA polymerase eta (human) inhibition | 390,000 tested, 1.2% active | Potency, µM (titrated, usually from 114 µM), inactives show at the highest dose activity change, negative = inhibition, actives largely listed as inhibitors | recombinant Pol eta, fluorescent DNA replication assay | AID 588591; note: % is set by controls: 0 for no effect and ±100 for the full control effect
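Fluorescent replication assay: 50 nM final substrate added after a 15 min room-temperature compound preincubation with 10 nM enzyme. Signal taken at 0 min and again at 10 min.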
APEX1 inh: APE1 (human) endonuclease inhibition. P27695. recombinant APE1, TAMRA/BHQ-2 abasic DNA cleavage fluorescence. Potency, µM (top dose mostly 65.8 µM), inactives show at the top dose activity change, negative = inhibition, usual class: inhibitors. 350,000 tested, 0.35% active;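 note: plate controls were vehicle for no effect and reference inhibitor for full effect; nearly all actives have a fitted effect of over 55% in size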
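Enzyme (0.75 nM final) and test compound are incubated 15 min at room temperature before adding 50 nM quenched THF abasic-site duplex. Cleavage dequenches TAMRA, followed at 525/598 nm over three reads one minute apart.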
Pol kappa inh-1: DNA polymerase kappa (human) inhibition | purified Pol kappa, fluorescent DNA synthesis assay, 10 min | AID 588579 | Potency, µM (doses to about 107 µM), without a hit: at the top dose activity, negative = inhibition, actives largely listed as inhibitors | 400,000 tested, 0.53% active | Q9UBT6; note: % is set by controls: 0 for no effect and ±100 for the full control effect
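Kinetic fluorescence screen: compound preincubated 15 min RT with 10 nM enzyme; 50 nM substrate (final) initiates; reads at 0/10 min.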
Pol beta inh: DNA polymerase beta (human) inhibition; Pol beta primer extension/strand displacement, fluorescence kinetic; 340,000 tested, 1.3% active; Potency, µM (highest dose often 114 µM), without a hit: top-dose activity change, negative = inhibition, most hits filed as inhibitors; AID 485314; note: % is set by controls: 0 for no effect and ±100 for the full control effect
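Enzyme-only controls used 10 nM Pol beta; buffer lacking enzyme served as negative control. Compound preincubated 15 min, then 50 nM substrate added; 0 and 10 min reads at room temperature.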
Pol kappa inh-2: confirmation of human DNA polymerase kappa inhibitors; Potency, µM, hits mostly inhibitors; 920 tested, 76% active; shares compounds with Pol eta inh-1; purified Pol-kappa, fluorescent strand-displacement substrate
Pol eta inh-2: Pol eta (human) inhibition, cherry-pick confirmation; shares compounds with Pol eta inh-1; Pol eta primer extension, TAMRA/BHQ fluorescence, 10 min; Potency, µM, hits mostly inhibitors; 2,600 tested, 64% active
Starred values were filed as active, the others as inactive; ? = inconclusive; . = no result given; [ ] = remark or other dose. Calls come from the whole dose curve; as a rule, active = well fitted curve in the direction sought with a large enough effect; inconclusive = small, poorly fitted or top-dose-only effect, or another doubt; inactive = no such curve, though single readings can be large; an effect the other way counts as inactive or inconclusive. Potency is the fitted concentration of half-maximal effect.

SMILES	Pol iota inh	L3MBTL1 block	Pol eta inh-1	APEX1 inh	Pol kappa inh-1	Pol beta inh	Pol eta inh-2	others
O=C(O)c1ccc(CSc2nc3ccc(N4C(=O)C5C6C=CC(C6)C5C4=O)cc3s2)cc1 (stereo not drawn)	?	-10.2%	28.2µM*	1.1%	-11.8%	1.6%	?
Cn1c(=S)[nH]c2cc(C(=O)N3CCN(Cc4cccs4)CC3)ccc2c1=O	9.0%	.	.	.	15.3%	.	.
Cc1ccc(NC(=O)C(Cc2ccccc2)n2cccc2)cc1C (stereo not drawn)	11.7%	.	-17.4%	.	-1.2%	10.6%	.
CCOc1ccc(NS(=O)(=O)c2ccc3c(c2)NC(=O)CCS3)cc1	1.4%	.	-12.4%	.	-7.0%[60.1 µM]	13.2%	.
Cc1cc[n+](C2CCCCC2)c2ccccc12	-2.4%	.	.	.	-11.8%	.	.
CO[C@@]1(NC(=O)C2SC(=C(C(N)=O)C(=O)O)S2)C(=O)N2C(C(=O)O)=C(CSc3nnnn3C)CS[C@@H]21 (stereo partly drawn)	11.2µM*	7.94µM*	-2.0%	-2.0%	44.7µM*	.	30.1*
C[n+]1ccnc2ccccc21	-14.2%	.	.	.	1.8%	.	.
Cc1ccc(CNc2ccc(N3CCNCC3)cc2)cc1	.	.	.	16.3%	.	.	.
COc1cc(C(CC(=O)N2CCCC2)c2c(OC)cc(OC)c3ccc(=O)oc23)cc(OC)c1OC (stereo not drawn)	?	.	31.6µM*	?	?	?	84.9*
O=C(O)c1ccc(C=C(c2nc3ccccc3s2)c2nc3ccccc3s2)cc1	?	-22.3%	39.8µM*	3.5%	-11.0%	-0.3%	?
COc1ccc(-c2cn3c(n2)sc2cc(C(=O)NCCCN4CCCCCC4)ccc23)cc1	17.1%	.	?	.	-34.9%	0.4%	.	Pol kappa inh-2=?
C#CCOCCOCCOCCNc1nc(N2CCN(C(=O)[C@H](Cc3cc4ccccc4[nH]3)n3cc([C@@H](N)C(C)CC)nn3)CC2)nc(N2CCN(C(=O)[C@H](Cc3cc4ccccc4[nH]3)n3cc([C@@H](N)Cc4ccc(O)cc4)nn3)CC2)n1 (stereo partly drawn)	.	?	.	-4.5%	.	82.7%	.
CCOC(=O)CCCCCC(=O)Nc1ccc2c(c1)C(=O)N([C@@H](C)CO)C[C@@H](C)[C@H](CN(C)S(=O)(=O)c1cccs1)OCCCC[C@H](C)O2	.	.	-27.0%	.	.	.	.
Cc1ccc(NC(=O)CN2C(=O)S/C(=C\c3ccc(C(=O)O)cc3)C2=O)cc1	-5.4%	1.9%	6.6%	?	-2.9%	38.7%	.
COc1ccc([N+](=O)[O-])cc1NC(=O)Nc1cccc(Cl)c1	9.7%	9.8%	?	17.3%	-9.8%	0.8%	.
C[N+]1(CC(=O)c2ccc(-c3ccccc3)cc2)CCOCC1	42.6%	.	.	.	0.5%	.	.
CSCC[C@H](NS(=O)(=O)c1ccc(C(C)=O)cc1)c1nnc2ccccn12	-21.1%	.	14.1µM*	?	-19.1%	79.4µM*	67.5*
O=C(CSc1ccccc1)Nc1nc2ccccc2[nH]1	-6.2%	2.8%	-5.9%	-2.9%	-8.3%	-1.8%[57.1 µM]	.
O=C(CN1C(=O)c2ccccc2Sc2ccc(C(=O)N3CCOCC3)cc21)Nc1ccc(Cl)cc1F	-3.5%	.	6.3%	.	-7.6%[60.1 µM]	3.1%	.
O=C(/C=C/c1ccc([N+](=O)[O-])cc1)Nc1cccc(C(=O)Nc2ccccc2C(=O)O)c1	?	?	28.2µM*	?	-14.6%	?	23.9*
CCOCc1cc(CN2CCN(c3ccccc3OC)CC2)c(O)c2ncccc12	27.9%	.	.	.	-2.0%	29.9%	.
Cc1noc(C)c1COc1ccc(C(=O)OCC(=O)N2c3ccccc3NC(=O)C2(C)C)cc1	?	.	7.08µM*	?	?	22.4µM*	.	Pol kappa inh-2=33.6*
O=C(O)CN1C(=O)/C(=C\c2cc(Br)ccc2OCc2ccc(F)cc2)SC1=S	39.8µM*	.	39.8µM*	-8.6%	-69.1%	39.8µM*	?
CCOc1cc(-c2ccc3c(c2)OCO3)cc(=[O+]CC)c2c(C)oc(C)c12	50.1µM*	.	.	.	50.1µM*	.	47.8*	Pol kappa inh-2=?
COc1cc(C2Nc3ccc4ccccc4c3C3=C2C(=O)CC(C)(C)C3)ccc1OCC(=O)O (stereo not drawn)	4.0%	-5.2%[2.29 µM]	-17.4%	21.5%	-9.9%	13.2%	.
SMILES	Pol iota inh	L3MBTL1 block	Pol eta inh-1	APEX1 inh	Pol kappa inh-1	Pol beta inh	Pol eta inh-2	others
CC[C@@H](C)CN1C(=O)N[C@@H](c2ccccc2)C(C(C)=O)=C1C	14.1µM*	.	22.4µM*	-3.8%[12.4 µM]	?	.	75.7*
O=C(CC1CCCC1)NNC(=O)c1ccc(F)cc1	30.2%	-3.1%	-16.1%	-0.1%	6.0%	.	.
COc1cc(NC(=O)c2ccc3c(SCC(=O)O)c4c(nc3c2)CCC4)cc(OC)c1OC	?	.	17.8µM*	-23.9%	?	-4.5%	53.6*
O=C(N/N=C/c1ccncc1)c1cccc(NC(=O)c2ccc(Cl)cc2)c1	?	22.7%	-28.6%	20.6%	-9.5%[60.1 µM]	44.7µM*	.	Pol kappa inh-2=?
Cn1c2ccccc2c2cc(/C=N/NC(=O)c3cc(O)cc(O)c3)ccc21	28.2µM*	.	22.4µM*	13.4µM*	?	89.1µM*	53.6*	Pol kappa inh-2=47.4*
COc1cc(O)c(CCO)c2c1C(=O)C[C@@H](C)O2	0.7%	11.8%	0.4%	-4.9%	-6.0%	-1.5%	.
COc1ccc(N2CC(C(=O)Nc3nnc(SCCC4OCCO4)s3)CC2=O)cc1 (stereo not drawn)	-13.9%	.	35.5µM*	-4.3%	-28.8%	14.1µM*	?
COc1ccc(N(CCCN2C(=O)c3cccc4cccc(c34)C2=O)C(=O)c2ccncc2)cc1	12.0%	-4.4%	-4.8%	-3.2%	-3.7%	0.7%	.
CN(C)c1ccc(/C=C/c2c(F)cnc3ccccc23)cc1	16.0%	.	.	.	-9.1%	.	.
Cc1ccc(CNC(=O)CSc2ccsc2[N+](=O)[O-])cc1	-4.5%	0.6%	-3.3%	12.0%	0.0%	37.6%	.
O=C1/C(=C\c2ccc(Br)cc2)SC(=S)N1NS(=O)(=O)c1ccccc1	29.7%	.	50.1µM*	2.9%	-15.5%	67.8%	?
NC(=O)N/N=C/c1ccc(-c2ccc(S(=O)(=O)Nc3ncccn3)cc2)o1	?	-22.9%	35.5µM*	-5.2%	?	.	67.5*	Pol kappa inh-2=37.7*
